This is an account of results in PubChem BioAssay AID2314 (National Center for Advancing Translational Sciences (NCATS), 2010).

Hit rate of the full screen: of about 300,000 compounds, about 37,000 (12%) were called active. Many of the other results were omitted from the sample, so actives are more common in it than they were. Unmarked numbers belong to inactive results. Cut-off read from the data, not from the text of the source: active = max response mostly above about 13% (no sharp cut-off); inactive = mostly below about 14%.

This assay in a line: Cycloheximide Counterscreen for Small Molecule Inhibitors of Shiga Toxin. Note: read at 38.3 µM for the half of the compounds with a filed dose; 0% is about no effect. Particulars: cell reporter, cycloheximide protein synthesis inhibition counterscreen; active compounds read high.
With `Cc1ccc(N=Cc2c(O)n(-c3nccs3)c(=O)c3ccccc23)c(C)c1`, the max response was 0.787%.
Then `COc1ccc(S(=O)(=O)N(CC(=O)N/N=C/c2ccc(C(=O)O)cc2)Cc2ccccc2)cc1OC`, with -6.63%; and `CCOC(=O)c1sc(/N=C/C2=C(O)CC(C)(C)CC2=O)c(C(=O)OCC)c1C`, with 65.5% (active); and `COC(=O)C(=Nc1ccccc1)/C(C(=O)C(=O)N(C)c1ccccc1)=C(\O)c1ccc(Cl)cc1`, with 23.6% (active).
For the molecule `NC(=O)c1c(NC(=O)CSc2nnc(-c3ccco3)n2N)sc2c1CCCC2`, the max response was 5.01%.
For `CC(/C=N/NC(=O)c1cc(-c2ccc3ccccc3c2)n[nH]1)=C\c1ccco1` the value was 22.2% (active); for `CN1/C(=c2/s/c(=C3/C(=O)N(c4ccccc4)NC3=Nc3ccccc3)n(C)c2=O)C(C)(C)c2ccccc21`, -0.907%; for `COc1ccc(OCc2ccc(-c3nc4ccccc4c(=O)n3N)o2)cc1`, 30.2% (active).
For `O=C(NCCN1CCOCC1)Nc1cccc(Cl)c1` the value was 20.1%.
Then `CCn1c(=O)c2ccccc2n(CC(=O)N2CCCc3ccccc32)c1=O`, with -2.55%.
With `O=C(O)c1ccccc1-c1ccccc1C(=O)NCc1cccnc1`, the max response is -0.956%.
Then `CCNC(=O)CC1C(=O)N(c2ccc(OC)cc2)C(=S)N1CCc1ccncc1` (stereo unspecified), with -6.33%; and `COc1ccc(C2/C(=C(/O)c3ccc4c(c3)CC(C)O4)C(=O)C(=O)N2Cc2ccncc2)cc1` (stereo unspecified), with -3.17%.
For `COCCCC1CCN(C(=O)C2CCC(=O)N(C3CCCCCC3)C2)CC1` (stereo unspecified), the max response was -2.1%.
Then `O=C(C[C@H]1C(=O)N(c2ccc(F)c(F)c2)C[C@@H]1Cc1ccccc1)Nc1ccccc1`, with 2.14%.
For `CCC(C)(C)NC(=O)CN(C(=O)CCC(=O)Nc1nccs1)c1ccc2c(c1)OCO2` the value was -3.66%.
Then `COc1ccc(C(=O)NC2CC2)cc1OC1CCN(Cc2cnn(C)c2)CC1`, with -0.356%; and `Cc1[nH]n(-c2ccccc2)c(=O)c1/C=N/NC(=O)c1ccoc1C`, with 55% (active).
With `CCOCCCNC(=O)c1ccc(CS(=O)(=O)c2cccc(C(F)(F)F)c2)o1`, the max response is -3%.
For `Fc1cccc(Cl)c1CSc1ccc(-c2ccco2)nn1` the value was 39% (active); for `O=C(O)CSc1nccc2ccccc12`, 2.48%.
For `CCC1=NN2C(=N)/C(=C/c3cc(C)n(-c4ccccc4)c3C)C(=O)N=C2S1` the value was 4.37%; for `CSc1ncccc1C(=O)N1CCCC(CCC(=O)NCc2ccccc2F)C1` (stereo unspecified), -1.29%.
Then `CCOCc1nnc(NC(=O)CCS(=O)(=O)Cc2ccccc2)s1`, with -1.02%.
Regarding `CCC(C)NC(=O)C1c2ccccc2C(=O)N1Cc1ccccc1` (stereo unspecified), the max response was 7.68%.
For `Cc1cccc2c1N(CCOc1ccccc1)C(=O)C2=O` the value was 8.28%.
Then `Cc1ccc(NC(=S)N(Cc2ccco2)C(C)c2cccs2)cc1` (stereo unspecified), with 15.6% (active); and `COc1ccc(C(=O)NC(C)c2nccs2)cc1OC1CCN(C(C)C)CC1` (stereo unspecified), with -0.856%.
Turning to `COc1ccc(Cl)cc1NC(=O)CN(C)C(=O)CNC(=O)C12CC3CC(CC(C3)C1)C2`, the max response was 6.85%.
For `COc1ccccc1C(=O)N1C(CC(=O)Nc2ccccc2C)C(=O)NC2CCCCC21` (stereo unspecified) the value was -3.1%; for `CS(=O)(=O)N(Cc1ccccc1)c1ccc(C(=O)NN=C2CCCCCC2)cc1`, 0.492%.
As to `COc1ccc(C2NC(=S)NC3=C2CCc2ccccc23)cc1OC` (stereo unspecified), the max response was 6.79%.
For `CCN(CC)CCCN=C(N)N` the value was -0.653%.
For `Cc1nn(Cc2ccc(C(=O)N3N=C(C(F)F)CC3(O)C(F)F)cc2)c(C)c1[N+](=O)[O-]` (stereo unspecified) the value was -2.42%.
For `NC(=O)C1CCN(CC(O)CSc2ccc(F)cc2)CC1` (stereo unspecified) the value was -5.01%; for `Oc1c(Cl)cc(Cl)cc1/C=N/c1ncn[nH]1`, -3.31%.
With `OCCn1c(-c2ccccc2)csc1=Nc1ccccc1`, the max response is 38.9%.
Then `Cc1ccccc1CSc1nnc(-c2ccccn2)n1N`, with 27% (active); and `CCCN(CCC)C(=S)Nc1cc(C(=O)OC)ccc1C(=O)OC`, with -1.36%; and `Fc1cccc(CSc2nnc3ccc(-c4ccncc4)nn23)c1`, with 2.07%.
Then `Cc1ccc(C(=O)Nc2ccc(C)c(S(=O)(=O)N(C)C)c2)s1`, with 73.5% (active); and `CCn1c(Cc2ccc(OC)cc2)nnc1SCC(=O)Nc1ccc(N2CCOCC2)cc1`, with -3.63%.
Then `CN(c1ccc(OCC(=O)O)cc1)S(=O)(=O)c1ccc2ccccc2c1`, with -2.07%; and `N#Cc1cccc(CSc2ncnc(N)n2)c1`, with 5.59%.
As to `COc1ccc2c(Cl)c(C(=O)NCc3ccco3)sc2c1`, the max response was 76.1% (active).
For `Nc1ncc(-c2cc3ccccc3oc2=O)s1` the value was 43.5% (active); for `CCOC(=O)N1CCN(CC(=O)Nc2cc(C)nn2-c2nc3ccccc3s2)CC1`, 2.1%.
For `Cc1c(NC(=O)Nc2cccc([N+](=O)[O-])c2)c(=O)n(-c2ccccc2)n1C` the value was 3.26%; for `O=C(NCCc1c[nH]c2ccccc12)c1cc2ccccc2oc1=O`, 52.8% (active).
Then `COC(=O)Cc1ccc(NC(=S)NCc2ccco2)cc1`, with 10.2%; and `NC(=O)C1CC(=O)N(c2ccc(OCC(=O)NCc3ccccc3)cc2)C1` (stereo unspecified), with -2.39%; and `Cc1csc(SCC(=O)Nc2sccc2C#N)n1`, with 2.13%.
`COc1ccc(/C=C/C(=O)c2cc(Br)ccc(=O)c2O)cc1`: the max response is -1.31%.
Then `CN(Cc1ccccc1)C(=O)COc1ccccc1`, with 41.1% (active); and `C#CCOc1ccc(/C=C2/C(=O)NN(c3ccccc3)C2=O)cc1OC`, with -3.05%.
Then `CCOc1c(OC)cccc1C(=O)NCC1(c2ccccc2)CCCC1`, with -2.45%.
For `CC(C)OC(=O)c1sc2nc3c(cc2c1N)C(=O)CCC3` the value was 19.5% (active); for `Cc1ccc(-c2nc(SCC(=O)Nc3ccccc3OC(F)F)c3c(C)c(C(=O)O)sc3n2)cc1`, -2.74%.
Take `COc1ccc(NC(=O)C2CCCN(S(=O)(=O)c3cccc4cccnc34)C2)cc1` (stereo unspecified): the max response is -0.912%.
For `Cc1ccc(NC(=O)OCCNC(=O)c2ccncc2)cc1` the value was 19.8% (active); for `O=c1[nH]c(=S)n(C2CC2)c(O)c1/C=N/N1CCOCC1`, -4.88%.
